This is one part of a sample in which hits are shown more often than they occur.
Tg IFNy HTS – inhibitors of Toxoplasma gondii growth with IFN-gamma; 69,000 compounds, 3.8% hits; Toxoplasma gondii growth in IFN-gamma-treated host cells; stronger effect = lower value; AID 1259416; activity change, negative = inhibition, % (concentration not given with the values); in the data active = activity change below about -70%, passing the limit was not always enough;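 also: host cells are HeLa cells infected with Toxoplasma gondii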
Numbers stand for hits; - = inactive.

SMILES	Tg IFNy HTS
CC(C)OC(=O)CSc1nnc(-c2ccc(O)cc2)n1C	-
O=C(CC1CCCC1)N1CCC2(CC1)Nc1ccc(Cl)cc1-n1cccc12	-
COC(=O)CC1(C(=O)OC)Oc2ccc(Cl)cc2C(=O)N1c1ccc(F)cc1F (centres undefined)	-70
Cc1ccc(/C=C2\C(=O)C3(C)CCC2C3(C)C)cc1 (centres undefined)	-
O=C1CN(CC(=O)Nc2ccc(OCc3ccccc3F)cc2)CCN1	-
COc1cccc(CNC(=O)CN2C(=O)CCc3cc(S(=O)(=O)N4CCC(C)CC4)ccc32)c1	-
CN1Cc2ccccc2CC2(CCN(Cc3ccco3)CC2)C1=O	-
C=CC(=O)Nc1ccc2c(c1)CCC(=O)N2CCC	-
Cc1oc(-c2ccccc2)nc1Cn1c(=O)c2cccnc2n(-c2ccccc2)c1=O	-
COc1ccc(C(=O)N(C)CCn2ccnc2C)cn1	-
Cc1nc(C)c(C(=O)NC(C)Cn2cncn2)s1 (centres undefined)	-
COc1ccccc1NC(=O)Cn1c(=O)cc(C(=O)N2CCC(C)CC2)c2ccccc21	-
Cc1ccc2c(c1)NC1(CCN(C(=O)Nc3ccccc3)CC1)c1cccn1-2	-
Cc1ccc(C(=O)N2CCc3c(nc(-c4ccccc4)nc3N(C)C)C2)cc1	-
Cc1nc(-c2ccc(CNC(=O)c3cc(CC(C)C)nn3C)cc2)no1	-78
Cc1cccc(-c2nc(CN(c3ccccc3C)S(=O)(=O)c3cccs3)c(C)o2)c1	-
COc1c(C)cc(-c2nccc(C)n2)cc1C	-
O=C(COc1ccc(F)cc1)N1CCC2(CC1)Nc1ccc(Cl)cc1-n1cccc12	-114.6
Cc1cc(-c2ccc3c(c2)OCO3)cnc1N	-
CS(=O)(=O)CC(=O)N1C[C@@H]2CN(CC3CCCC3)CCO[C@@H]2C1	-
COc1cccc(-c2noc(CN(C)S(=O)(=O)c3cc(Cl)ccc3Cl)n2)c1	-
